Measurements published in article PMC7862700, “An all-to-all approach to the identification of sequence-specific readers for epigenetic DNA modifications on cytosine”.

What was measured:
Assay in all cases: DAPPL (digital affinity profiling via proximity ligation, sequencing); 10 mM Tris-HCl pH 7.5, 50 mM NaCl, 1 mM DTT, 4% glycerol, room temperature, 30 min; GST-TFs on glutathione beads, 16-mer random dsDNA library, 0.1% formaldehyde crosslink after washing; high values mean tight binding
Settings in all cases: protein: recombinant; tags: N-terminal GST; dsDNA, one strand shown
FEV = molecular target: T1, FEV (Homo sapiens, UniProt Q99581 1-238)
T1 sequence: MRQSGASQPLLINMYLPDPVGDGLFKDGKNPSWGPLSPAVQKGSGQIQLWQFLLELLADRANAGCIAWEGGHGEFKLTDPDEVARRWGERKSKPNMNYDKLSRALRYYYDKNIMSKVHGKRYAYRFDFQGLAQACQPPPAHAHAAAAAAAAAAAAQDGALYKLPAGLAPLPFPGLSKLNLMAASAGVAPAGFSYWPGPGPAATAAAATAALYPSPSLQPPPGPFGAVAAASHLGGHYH
Method in brief: (§1)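 Binding signal is each hexamer's read frequency for a factor divided by its frequency in the tag-only sample. The factors were GST-fused human transcription factors from yeast, captured on glutathione beads, DNA-barcoded and pooled with that sample. Pools were incubated with 200 nmole of a random double-stranded 16-mer DNA library in Tris/NaCl/DTT/glycerol buffer at room temperature for 30 min, then washed, crosslinked with 0.1% formaldehyde, proximity-ligated with BsaI/T4 ligase (1 h, 37 °C), PCR-amplified and sequenced on an Illumina NextSeq500.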

ETV5 = ETV5 (Homo sapiens, UniProt P41161 1-510)
Method in brief: as §1

SPIC = molecular target: T2, SPIC (Homo sapiens, UniProt Q8N5J4 1-248)
T2 sequence: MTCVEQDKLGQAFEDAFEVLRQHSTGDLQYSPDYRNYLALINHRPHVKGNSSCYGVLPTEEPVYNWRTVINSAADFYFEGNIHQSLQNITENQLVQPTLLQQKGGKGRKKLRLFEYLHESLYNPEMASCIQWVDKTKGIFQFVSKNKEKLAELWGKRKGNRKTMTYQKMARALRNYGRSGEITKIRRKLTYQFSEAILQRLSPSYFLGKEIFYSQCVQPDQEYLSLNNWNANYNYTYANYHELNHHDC
Method in brief: as §1

ELF4 = ELF4 (Homo sapiens, UniProt Q99607 1-663)
Method in brief: as §1

ELK4 = molecular target: T3, ELK4 (Homo sapiens, UniProt P28324-2 1-405)
T3 sequence: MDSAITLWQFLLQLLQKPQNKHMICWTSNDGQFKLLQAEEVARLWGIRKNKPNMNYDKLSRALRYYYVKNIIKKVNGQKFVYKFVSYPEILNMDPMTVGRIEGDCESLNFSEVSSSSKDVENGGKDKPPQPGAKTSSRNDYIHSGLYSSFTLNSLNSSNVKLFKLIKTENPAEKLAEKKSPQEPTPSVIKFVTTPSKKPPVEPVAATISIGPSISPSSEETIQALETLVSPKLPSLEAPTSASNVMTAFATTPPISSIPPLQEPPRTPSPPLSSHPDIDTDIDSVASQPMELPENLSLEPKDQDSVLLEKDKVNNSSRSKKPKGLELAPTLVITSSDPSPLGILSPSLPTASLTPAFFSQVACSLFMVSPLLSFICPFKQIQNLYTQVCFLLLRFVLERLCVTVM
Method in brief: as §1

ETV2 = molecular target: T4, ETV2 (Homo sapiens, UniProt O00321 1-342)
T4 sequence: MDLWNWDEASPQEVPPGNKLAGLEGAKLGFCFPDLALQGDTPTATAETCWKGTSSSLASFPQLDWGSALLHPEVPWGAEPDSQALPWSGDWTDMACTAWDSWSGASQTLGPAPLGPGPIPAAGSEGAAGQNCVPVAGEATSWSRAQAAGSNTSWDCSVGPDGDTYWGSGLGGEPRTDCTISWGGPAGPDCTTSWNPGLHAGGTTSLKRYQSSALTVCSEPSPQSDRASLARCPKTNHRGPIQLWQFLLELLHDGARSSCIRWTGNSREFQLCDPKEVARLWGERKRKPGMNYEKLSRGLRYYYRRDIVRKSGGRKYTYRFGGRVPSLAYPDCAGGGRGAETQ
Method in brief: as §1

ELF3 = molecular target: T5, ELF3 (Homo sapiens, UniProt P78545 1-371)
T5 sequence: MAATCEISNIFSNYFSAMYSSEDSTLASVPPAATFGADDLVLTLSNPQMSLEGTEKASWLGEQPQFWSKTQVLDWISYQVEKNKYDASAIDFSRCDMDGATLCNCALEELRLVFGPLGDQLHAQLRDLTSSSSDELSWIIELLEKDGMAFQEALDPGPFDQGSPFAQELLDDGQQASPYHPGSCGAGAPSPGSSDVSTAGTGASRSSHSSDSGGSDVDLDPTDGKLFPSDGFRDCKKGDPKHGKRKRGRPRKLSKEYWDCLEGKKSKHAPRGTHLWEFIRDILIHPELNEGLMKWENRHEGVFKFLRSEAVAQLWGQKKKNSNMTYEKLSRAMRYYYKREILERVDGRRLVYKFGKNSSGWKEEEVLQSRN
Method in brief: as §1

CRX = CRX (Homo sapiens, UniProt O43186 1-299)
Method in brief: as §1

ETV1 = ETV1 (Homo sapiens, UniProt P50549 1-477)
Method in brief: as §1

ERF = molecular target: T6, ERF (Homo sapiens, UniProt P50548 1-548)
T6 sequence: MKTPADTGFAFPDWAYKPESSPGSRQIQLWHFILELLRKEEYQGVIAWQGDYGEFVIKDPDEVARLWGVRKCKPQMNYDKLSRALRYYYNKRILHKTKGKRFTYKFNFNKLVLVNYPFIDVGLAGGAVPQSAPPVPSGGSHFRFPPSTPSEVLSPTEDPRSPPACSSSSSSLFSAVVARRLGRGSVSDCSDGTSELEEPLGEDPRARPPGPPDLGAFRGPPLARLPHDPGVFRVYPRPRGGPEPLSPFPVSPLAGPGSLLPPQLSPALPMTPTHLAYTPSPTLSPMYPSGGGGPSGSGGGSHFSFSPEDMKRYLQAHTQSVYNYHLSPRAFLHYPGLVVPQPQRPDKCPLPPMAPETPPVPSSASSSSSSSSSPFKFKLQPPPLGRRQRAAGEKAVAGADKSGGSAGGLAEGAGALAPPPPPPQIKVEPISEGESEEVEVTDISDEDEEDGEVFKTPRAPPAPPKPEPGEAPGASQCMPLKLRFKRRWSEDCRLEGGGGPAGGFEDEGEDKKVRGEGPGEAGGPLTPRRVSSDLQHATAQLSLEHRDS
Method in brief: as §1

ETV3L = molecular target: T7, ETV3L (Homo sapiens, UniProt Q6ZN32 1-361)
T7 sequence: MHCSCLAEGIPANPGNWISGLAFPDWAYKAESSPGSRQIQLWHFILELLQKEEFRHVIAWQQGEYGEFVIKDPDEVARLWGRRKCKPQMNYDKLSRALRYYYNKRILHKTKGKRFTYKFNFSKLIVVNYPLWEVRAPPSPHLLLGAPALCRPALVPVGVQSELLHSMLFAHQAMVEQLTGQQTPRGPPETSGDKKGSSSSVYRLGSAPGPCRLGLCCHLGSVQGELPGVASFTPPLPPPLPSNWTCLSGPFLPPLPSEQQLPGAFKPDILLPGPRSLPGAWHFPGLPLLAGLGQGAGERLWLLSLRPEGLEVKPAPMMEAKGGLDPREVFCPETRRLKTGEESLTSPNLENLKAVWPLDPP
Method in brief: as §1

ETS2 = molecular target: T8, ETS2 (Homo sapiens, UniProt P15036 1-469)
T8 sequence: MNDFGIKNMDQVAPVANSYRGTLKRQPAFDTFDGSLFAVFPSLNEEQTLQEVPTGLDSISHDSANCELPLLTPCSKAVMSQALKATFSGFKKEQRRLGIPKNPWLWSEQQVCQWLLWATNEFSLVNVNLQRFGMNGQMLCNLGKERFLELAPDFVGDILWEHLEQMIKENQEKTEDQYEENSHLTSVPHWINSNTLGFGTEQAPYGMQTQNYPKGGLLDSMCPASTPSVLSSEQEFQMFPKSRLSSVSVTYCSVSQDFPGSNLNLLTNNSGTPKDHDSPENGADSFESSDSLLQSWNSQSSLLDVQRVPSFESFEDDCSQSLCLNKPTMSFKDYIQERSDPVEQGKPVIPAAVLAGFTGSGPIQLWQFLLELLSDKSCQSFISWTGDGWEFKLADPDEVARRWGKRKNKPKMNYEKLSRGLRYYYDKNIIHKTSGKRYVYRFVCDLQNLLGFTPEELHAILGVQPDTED
Method in brief: as §1

SPDEF = molecular target: T9, SPDEF (Homo sapiens, UniProt O95238 1-335)
T9 sequence: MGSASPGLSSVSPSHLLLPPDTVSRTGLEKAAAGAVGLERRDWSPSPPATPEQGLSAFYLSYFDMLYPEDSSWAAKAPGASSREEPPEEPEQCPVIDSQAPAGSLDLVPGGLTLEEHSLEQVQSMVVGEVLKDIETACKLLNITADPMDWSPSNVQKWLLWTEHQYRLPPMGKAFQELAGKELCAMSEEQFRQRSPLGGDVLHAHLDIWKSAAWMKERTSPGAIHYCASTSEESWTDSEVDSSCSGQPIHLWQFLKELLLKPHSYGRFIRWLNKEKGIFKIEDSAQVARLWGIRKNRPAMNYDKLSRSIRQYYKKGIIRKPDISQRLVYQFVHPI
Method in brief: as §1

ETV7 = molecular target: T10, ETV7 (Homo sapiens, UniProt Q9Y603 1-341)
T10 sequence: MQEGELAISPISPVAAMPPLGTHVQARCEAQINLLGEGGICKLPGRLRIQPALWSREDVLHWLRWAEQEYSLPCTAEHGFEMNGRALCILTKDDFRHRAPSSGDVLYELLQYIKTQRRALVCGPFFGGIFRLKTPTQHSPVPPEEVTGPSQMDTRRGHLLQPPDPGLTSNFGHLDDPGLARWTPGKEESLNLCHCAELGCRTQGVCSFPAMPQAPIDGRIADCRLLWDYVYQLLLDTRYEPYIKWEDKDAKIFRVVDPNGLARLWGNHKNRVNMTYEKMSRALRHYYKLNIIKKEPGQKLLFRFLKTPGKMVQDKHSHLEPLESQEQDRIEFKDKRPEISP
Method in brief: as §1

ELF5 = molecular target: T11, ELF5 (Homo sapiens, UniProt Q9UKW6-2 1-255)
T11 sequence: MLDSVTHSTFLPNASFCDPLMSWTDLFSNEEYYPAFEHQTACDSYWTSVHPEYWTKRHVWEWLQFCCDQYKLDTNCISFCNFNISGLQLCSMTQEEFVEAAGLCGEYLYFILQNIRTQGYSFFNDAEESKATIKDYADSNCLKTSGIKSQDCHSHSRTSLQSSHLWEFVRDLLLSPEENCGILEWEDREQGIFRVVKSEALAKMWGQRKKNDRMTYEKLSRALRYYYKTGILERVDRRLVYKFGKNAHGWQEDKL
Method in brief: as §1

ETV3 = molecular target: T12, ETV3 (Homo sapiens, UniProt P41162-2 1-143)
T12 sequence: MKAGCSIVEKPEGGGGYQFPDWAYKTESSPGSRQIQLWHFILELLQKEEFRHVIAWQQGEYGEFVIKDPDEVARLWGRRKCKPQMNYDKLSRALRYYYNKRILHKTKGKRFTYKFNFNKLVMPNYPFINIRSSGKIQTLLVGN
Method in brief: as §1

ETV6 = ETV6 (Homo sapiens, UniProt P41212 1-452)
Method in brief: as §1

Sequence of ETV6 (P41212 whole entry): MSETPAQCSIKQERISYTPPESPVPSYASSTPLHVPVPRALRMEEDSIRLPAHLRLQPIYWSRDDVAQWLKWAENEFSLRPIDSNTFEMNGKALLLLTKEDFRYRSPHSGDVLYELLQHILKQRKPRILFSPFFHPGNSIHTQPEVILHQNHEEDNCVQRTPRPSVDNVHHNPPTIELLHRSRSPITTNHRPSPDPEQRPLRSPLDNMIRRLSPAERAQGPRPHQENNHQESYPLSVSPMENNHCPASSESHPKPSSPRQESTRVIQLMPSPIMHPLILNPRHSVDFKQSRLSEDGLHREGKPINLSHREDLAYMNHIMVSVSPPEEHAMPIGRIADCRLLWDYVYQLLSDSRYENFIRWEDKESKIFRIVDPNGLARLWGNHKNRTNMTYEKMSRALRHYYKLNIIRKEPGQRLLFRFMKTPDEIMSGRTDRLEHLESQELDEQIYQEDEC
Sequence of ELF4 (Q99607 whole entry): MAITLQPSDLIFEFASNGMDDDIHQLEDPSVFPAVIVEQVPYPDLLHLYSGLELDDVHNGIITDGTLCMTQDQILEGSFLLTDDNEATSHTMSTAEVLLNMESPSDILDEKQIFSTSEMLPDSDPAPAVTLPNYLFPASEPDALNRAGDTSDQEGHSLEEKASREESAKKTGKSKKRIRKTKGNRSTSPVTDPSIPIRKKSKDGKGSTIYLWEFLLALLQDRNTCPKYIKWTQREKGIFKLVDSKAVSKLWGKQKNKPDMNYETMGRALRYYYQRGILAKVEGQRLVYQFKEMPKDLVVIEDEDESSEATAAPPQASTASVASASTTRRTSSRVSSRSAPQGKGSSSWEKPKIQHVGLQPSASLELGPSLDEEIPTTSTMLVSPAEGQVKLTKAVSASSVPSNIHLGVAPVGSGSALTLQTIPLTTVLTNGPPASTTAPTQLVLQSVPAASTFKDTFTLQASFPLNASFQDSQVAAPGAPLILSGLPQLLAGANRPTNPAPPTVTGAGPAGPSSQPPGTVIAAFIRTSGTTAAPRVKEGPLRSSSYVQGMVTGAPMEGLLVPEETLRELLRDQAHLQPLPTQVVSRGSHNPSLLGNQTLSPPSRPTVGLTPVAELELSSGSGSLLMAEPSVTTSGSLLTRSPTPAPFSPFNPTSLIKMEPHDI
Sequence of ETV1 (P50549 whole entry): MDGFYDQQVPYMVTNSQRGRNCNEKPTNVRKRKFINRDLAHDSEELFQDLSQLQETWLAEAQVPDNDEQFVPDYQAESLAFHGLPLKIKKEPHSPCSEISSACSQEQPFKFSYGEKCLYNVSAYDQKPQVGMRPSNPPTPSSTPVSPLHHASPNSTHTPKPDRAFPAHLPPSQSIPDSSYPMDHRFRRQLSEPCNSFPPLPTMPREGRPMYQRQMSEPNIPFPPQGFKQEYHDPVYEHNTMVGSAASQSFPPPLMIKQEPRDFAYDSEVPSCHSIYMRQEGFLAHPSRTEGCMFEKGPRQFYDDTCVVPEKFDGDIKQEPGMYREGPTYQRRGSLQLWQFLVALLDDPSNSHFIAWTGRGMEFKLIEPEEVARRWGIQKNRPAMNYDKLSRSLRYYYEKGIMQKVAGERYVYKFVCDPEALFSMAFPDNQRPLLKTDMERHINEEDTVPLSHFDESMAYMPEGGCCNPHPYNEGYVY
Sequence of ETV5 (P41161 whole entry): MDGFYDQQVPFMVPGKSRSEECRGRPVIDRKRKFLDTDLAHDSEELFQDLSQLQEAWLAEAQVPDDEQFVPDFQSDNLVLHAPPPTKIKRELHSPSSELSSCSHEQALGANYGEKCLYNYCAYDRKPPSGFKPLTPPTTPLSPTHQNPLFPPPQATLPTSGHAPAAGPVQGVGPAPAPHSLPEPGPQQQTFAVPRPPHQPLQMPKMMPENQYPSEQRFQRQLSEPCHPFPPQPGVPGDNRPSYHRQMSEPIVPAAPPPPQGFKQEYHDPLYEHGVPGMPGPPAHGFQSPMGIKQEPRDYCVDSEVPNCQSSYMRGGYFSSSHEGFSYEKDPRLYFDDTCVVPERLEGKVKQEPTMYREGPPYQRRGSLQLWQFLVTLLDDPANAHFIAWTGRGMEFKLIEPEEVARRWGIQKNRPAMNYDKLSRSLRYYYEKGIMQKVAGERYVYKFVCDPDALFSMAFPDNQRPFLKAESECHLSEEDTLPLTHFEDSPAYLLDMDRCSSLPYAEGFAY
Sequence of CRX (O43186 whole entry): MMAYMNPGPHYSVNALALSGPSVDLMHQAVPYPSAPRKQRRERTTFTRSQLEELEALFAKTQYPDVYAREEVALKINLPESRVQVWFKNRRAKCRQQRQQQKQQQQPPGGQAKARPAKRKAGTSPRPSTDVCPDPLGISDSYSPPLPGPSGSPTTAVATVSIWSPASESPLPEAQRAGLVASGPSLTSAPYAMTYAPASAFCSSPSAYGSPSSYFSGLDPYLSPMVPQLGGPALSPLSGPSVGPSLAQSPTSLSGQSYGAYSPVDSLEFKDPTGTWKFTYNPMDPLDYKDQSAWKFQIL

Sequence	binding signal (FEV)	binding signal (ETV5)	binding signal (SPIC)	binding signal (ELF4)	binding signal (ELK4)	binding signal (ETV2)	binding signal (ELF3)	binding signal (CRX)	binding signal (ETV1)	binding signal (ERF)	binding signal (ETV3L)	binding signal (ETS2)	binding signal (SPDEF)	binding signal (ETV7)	binding signal (ELF5)	binding signal (ETV3)	binding signal (ETV6)
ACCACT	1.35 fold enrichment (6-mer frequency, TF over GST control)	1.29 fold enrichment (6-mer frequency, TF over GST control)	1.38 fold enrichment (6-mer frequency, TF over GST control)	1.31 fold enrichment (6-mer frequency, TF over GST control)	1.29 fold enrichment (6-mer frequency, TF over GST control)	1.27 fold enrichment (6-mer frequency, TF over GST control)	1.23 fold enrichment (6-mer frequency, TF over GST control)	1.04 fold enrichment (6-mer frequency, TF over GST control)	1.2 fold enrichment (6-mer frequency, TF over GST control)	1.22 fold enrichment (6-mer frequency, TF over GST control)	1.36 fold enrichment (6-mer frequency, TF over GST control)	1.29 fold enrichment (6-mer frequency, TF over GST control)	1.25 fold enrichment (6-mer frequency, TF over GST control)	1.24 fold enrichment (6-mer frequency, TF over GST control)	1.25 fold enrichment (6-mer frequency, TF over GST control)	1.24 fold enrichment (6-mer frequency, TF over GST control)	1.28 fold enrichment (6-mer frequency, TF over GST control)
TACGTC	1.24 fold enrichment (6-mer frequency, TF over GST control)	1.13 fold enrichment (6-mer frequency, TF over GST control)	1.03 fold enrichment (6-mer frequency, TF over GST control)	1.16 fold enrichment (6-mer frequency, TF over GST control)	1.14 fold enrichment (6-mer frequency, TF over GST control)	1.02 fold enrichment (6-mer frequency, TF over GST control)	1.02 fold enrichment (6-mer frequency, TF over GST control)	1 fold enrichment (6-mer frequency, TF over GST control)	1.24 fold enrichment (6-mer frequency, TF over GST control)	1.08 fold enrichment (6-mer frequency, TF over GST control)	1.27 fold enrichment (6-mer frequency, TF over GST control)	1.2 fold enrichment (6-mer frequency, TF over GST control)	1.33 fold enrichment (6-mer frequency, TF over GST control)	1.27 fold enrichment (6-mer frequency, TF over GST control)	1.23 fold enrichment (6-mer frequency, TF over GST control)	1.14 fold enrichment (6-mer frequency, TF over GST control)	1.37 fold enrichment (6-mer frequency, TF over GST control)
